For seven compounds, AC50 and outcome results are on record in PubChem BioAssay (EPA / NIEHS).

Records with an inconclusive call do not appear. Calls of active or inactive are those of the source. How the source made its calls: active means hit-call score of the fitted dose curve at least 0.9, where 1 is the maximum; inconclusive means response in the unintended direction; inactive means score below 0.9.

rat Adrenergic Receptor, Beta (Adrb), Non-selective Binding, Adrb1 (gene 24925), sequence (P18090 whole entry, looked up): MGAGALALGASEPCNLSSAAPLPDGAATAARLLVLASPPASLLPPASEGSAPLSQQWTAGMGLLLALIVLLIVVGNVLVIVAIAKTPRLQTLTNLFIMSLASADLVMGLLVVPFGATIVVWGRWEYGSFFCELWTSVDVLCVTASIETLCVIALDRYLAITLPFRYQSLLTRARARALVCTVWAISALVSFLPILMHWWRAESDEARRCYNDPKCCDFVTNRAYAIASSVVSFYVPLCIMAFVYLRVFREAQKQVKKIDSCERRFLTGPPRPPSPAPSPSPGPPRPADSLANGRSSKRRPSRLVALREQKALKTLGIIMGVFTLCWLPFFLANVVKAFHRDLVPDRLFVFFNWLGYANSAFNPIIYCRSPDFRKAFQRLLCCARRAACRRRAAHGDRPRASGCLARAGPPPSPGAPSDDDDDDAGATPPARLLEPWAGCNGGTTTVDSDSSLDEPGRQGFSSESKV
rat Adrenergic, Alpha 1A Receptor (Adra1A), Adra1a (gene 29412), sequence (P43140 whole entry, looked up): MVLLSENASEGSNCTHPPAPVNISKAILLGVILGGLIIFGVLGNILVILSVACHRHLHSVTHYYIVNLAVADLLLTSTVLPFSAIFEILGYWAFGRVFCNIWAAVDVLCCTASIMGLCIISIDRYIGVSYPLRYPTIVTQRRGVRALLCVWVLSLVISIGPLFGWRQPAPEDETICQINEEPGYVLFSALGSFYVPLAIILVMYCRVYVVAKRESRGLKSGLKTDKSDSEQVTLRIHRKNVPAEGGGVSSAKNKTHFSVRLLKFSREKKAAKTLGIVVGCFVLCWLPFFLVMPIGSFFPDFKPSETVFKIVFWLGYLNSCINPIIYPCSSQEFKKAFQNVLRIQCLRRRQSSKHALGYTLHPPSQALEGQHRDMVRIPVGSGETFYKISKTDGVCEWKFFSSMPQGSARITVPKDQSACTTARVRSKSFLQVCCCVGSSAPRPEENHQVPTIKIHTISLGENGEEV

One assay addresses rat Adrenergic, Alpha 1A Receptor (Adra1A), Adra1a (gene 29412) (UniProt P43140). Description: NVS_GPCR_rAdra1A: NovaScreen (NVS) G Protein-Coupled Receptor Assay for rat Adrenergic, Alpha 1A Receptor (Adra1A) (AID 2283296). Put shortly: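 Rat cortical membranes pretreated with chlorethyl clonidine; competitive radioligand displacement, 1 h. Filter-based scintillation counting. Primary screen in duplicate at 25 uM, actives followed in concentration series.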
For `CCOC(=O)[C@]1(c2ccccc2)Oc2ccccc2[C@@H]1N`, the AC50 is 0.38 µM (active).
As to `CCC[CH2][Sn]([Cl])([CH2]CCC)[CH2]CCC`, the AC50 was 11.3 µM (active).
Consider `O=C(N[C@H](c1ccccc1)[C@@H]1CN2CCC1CC2)c1c(Cl)ccc(C(F)(F)F)c1Cl`, for which the AC50 was 18.1 µM (active).
With `[Cl-].[Cl-].[Hg+2]`, the AC50 is 12.1 µM (active).

The subject of a further assay is rat Adrenergic, Alpha 1B Receptor (Adra1B), gene 24173. Briefly: NVS_GPCR_rAdra1B: NovaScreen (NVS) G Protein-Coupled Receptor Assay for rat Adrenergic, Alpha 1B Receptor (Adra1B) (AID 2283297). A digest of the protocol: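 Rat liver membranes, radioligand displacement with filter-based scintillation detection, 1 h incubation. Primary screen in duplicate at 25 uM; actives retested in concentration series; activity relative to DMSO.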
Regarding `CCOC(=O)[C@]1(c2ccccc2)Oc2ccccc2[C@@H]1N`, the AC50 is 0.456 µM (active).
`CCC[CH2][Sn]([Cl])([CH2]CCC)[CH2]CCC`: the AC50 is 3.87 µM (active).
On to `O=C(N[C@H](c1ccccc1)[C@@H]1CN2CCC1CC2)c1c(Cl)ccc(C(F)(F)F)c1Cl`, for which the AC50 is 14.9 µM (active).
Consider `[Cl-].[Cl-].[Hg+2]`, for which the AC50 is 3.96 µM (active).

A further assay has as its target rat Adrenergic Receptor, Beta (Adrb), Non-selective Binding, Adrb1 (gene 24925) (UniProt P18090). Briefly: NVS_GPCR_rAdrb_NonSelective: NovaScreen (NVS) G Protein-Coupled Receptor Assay for rat Adrenergic Receptor, Beta (Adrb), Non-selective Binding (AID 2283298). On the procedure: NVS_GPCR_rAdrb_NonSelective is a biochemical, single-readout assay that uses extracted gene-proteins from Rat cortical membranes in a tissue-based cell-free assay. Measurements were taken 1 hour after chemical dosing in a 48-well plate.NVS_GPCR_rAdrb_NonSelective is one of one assay component(s) measured or calculated from the NVS_GPCR_rAdrb_NonSelective assay. It is designed to make measurements of radioligand binding, a form of binding reporter, as detected with scintillation counting signals by Filter-based radiodetection technology.Data from the assay component NVS_GPCR_rAdrb_NonSelective was analyzed into 1 assay endpoint. This assay endpoint, NVS_GPCR_rAdrb_NonSelective, was analyzed in the positive analysis fitting direction relative to DMSO as the negative control and baseline of activity. Using a type of binding reporter, loss-of-signal activity can be used to understand changes in the binding as they relate to the gene Adrb1. Furthermore, this assay endpoint can be referred to as a primary readout, because the performed assay has only produced 1 assay endpoint. To generalize the intended target to other relatable targets, this assay endpoint is annotated to the gpcr intended target family, where the subfamily is rhodopsin-like receptor.
Binding assays used specific radioligands (tritiated, iodinated) with non-radioactive competitive displacement ligands in agonist or antagonist protocols (as indicated) and various reference compounds and inhibitors to titrate specific binding to receptors and transporters. Most enzyme assays (CYPs, kinases, phosphatases, proteases, HDACs) used recombinant protein and specific substrates (fluorescence mostly, some colorimetric and radioactive) and inhibitors, followed by a biochemical separation of substrate and product. All assays for the biochemical HTS were initially run in duplicate at a single concentration (10 uM for CYP450 assays and 25 uM for all others). Assay-chemical combinations meeting a pre-defined threshold (e.g., 30% inhibition and other criteria defined below) were then run in singleton concentration-response format with maximum concentration of 20 uM for CYPs and 50 uM for all others. Each assay was run with positive and negative controls, and concurrent controls on every plate. The follow-up (secondary) screen tested active chemical-pairs in concentration series, as well as a few additional assays not tested in the primary screen, some selected negative inactives, and several cases re-run in the concentration series for confirmatory purposes.
Turning to `O=Cc1ccco1`, the compound was called inactive.
In the case of `CCOC(=O)[C@]1(c2ccccc2)Oc2ccccc2[C@@H]1N`, the half-maximal activity concentration (AC50) was 2.61 µM (active).
Consider `CCC[CH2][Sn]([Cl])([CH2]CCC)[CH2]CCC`, for which the AC50 is 25 µM (active).
On to `Cc1cc(N=Nc2ccccc2C)ccc1N`, for which the outcome was inactive.
As to `O=[N+]([O-])c1ccc(Oc2ccc(Cl)cc2Cl)cc1`, the AC50 is 0.52 µM (active).
In the case of `[Cl-].[Cl-].[Hg+2]`, the AC50 is 35.7 µM (active).
